Active and inactive are the calls of the source. Where a call stands in place of a potency, no number is given. Calls follow the shape of the dose curve; as a rule, active = well fitted inhibition curve with a large enough effect; inconclusive = small, poorly fitted or top-dose-only effect; inactive = no such curve, though single readings can be large or run the other way.
Potency is read from the fitted curve at half-maximal effect.

Chain of Single-stranded DNA cytosine deaminase (Homo sapiens) (Q9GZX7 whole entry, looked up): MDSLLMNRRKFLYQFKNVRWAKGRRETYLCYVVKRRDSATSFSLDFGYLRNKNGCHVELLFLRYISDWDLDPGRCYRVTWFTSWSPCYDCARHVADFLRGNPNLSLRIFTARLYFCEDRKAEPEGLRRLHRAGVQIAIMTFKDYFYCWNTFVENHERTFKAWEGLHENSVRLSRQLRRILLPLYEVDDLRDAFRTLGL

This test concerns the target Single-stranded DNA cytosine deaminase (Homo sapiens) (UniProt Q9GZX7). The test is described as follows: Validation qHTS assay for inhibitors of Activation Induced Cytidine Deaminase (AID): AID signal (AID 1347429). To be noted: Recombinant AID, FRET ssDNA deamination with UDG, fluorescence; series mostly up to 115 µM. The text has this: Assay Provider (PI) Patricia Gearhart Ph.D. National Institute on Aging National Institute of Health (NIH), Bethesda, MD Assay Provider (PI) Rahul Kohli Ph.D. Perelman School of Medicine University of Pennsylvania, Philadelphia, PA Activation-Induced Deaminase (AID) is a cytosine deaminase which converts cytosine into uracil within stretches of ssDNA. The presence of uracil in DNA initiates a cascade of mutagenic DNA repair to introduce point mutations and DNA double strand breaks. Specific targeting of AID to the immunoglobulin heavy chain loci (Igh) promotes mutagenesis in the antibody variable region for somatic hypermutation (SHM) or switch regions leading to class switch recombination (CSR). However, AID also plays a role in accumulating unnecessary mutations across the genome. Mis-targeting of AID results in the initiation of tumor development and leads to greater drug resistance among cancer cells when continually expressed. To identify an AID inhibitor, a small molecule library will be screened in collaboration with NCATS core facility at NIH. To confirm biological function, inhibitors will be examined in an in vitro murine B-cell activation assay and subsequent secondary validation screens. Top molecules will be further screened to identify inhibitory efficacy against a wild type primary splenocytes assay. Using these approaches, we hope to identify a small molecule with great efficacy and low toxicity for use as a molecular probe to further characterize AID's intricacies, or even as a therapeutic. A FRET based analysis of cytosine deamination, was developed to identify potential inhibitors of AID catalytic activity. This screen has two signal output, Read 1 evaluates the AID inhibition response. The second readout (Read 2) evaluates UDG response and is uses as a counterscreen to exclude false positive inhibitors. Inhibition in AID and inactivity in the UDG signal is the desired outcome for this assay.
PROTOCOL TABLE SEQUENCE No. (e.g., 1, 2, 3, etc.); […] (e.g., Cells, Incubation, Reagent, etc.); VALUE; DESCRIPTION 1a; Reagent; 3 uL; [4/3x] […] 250 nM DJC20 / 250 nM DJC23 [Substrate] 5; Time; 4 hr; incubation at room temperature 6; Reagent; 4 uL; [2x] 250 mM NaOH 7; Time; 15 sec; centrifuge at 1000 rpm 8; Time; 30 min; incubation at room temperature 9a; Detection; fluorescence (Read 1: AID); EnVision (PerkinElmer) plate reader, 540 excitation and 590 emission filters 9b; Detection; fluorescence (Read 2: UDG); EnVision (PerkinElmer) plate reader, 560 excitation and 665 emission filters NOTES (numbers refer to sequence above) 1a; Reagents were dispensed in a medium-binding black solid-bottom Greiner plates (789176F) using a BioRptr liquid dispenser. Dispense 3 uL of [4/3x] 1 uM AID (provided by Kohli lab) and [4/3x] 2 U/mL UDG (NEB M0280L) into columns 1, 2, 5 to 48. 1b; Dispense 3 uL of [4/3x] 2 U/mL UDG into column 3. 1c; Dispense 3 uL of [4/3x] 1 uM AID into column 4. 2a; Compound ([…] [uM] (0.64; 3.2; 16; 80; 400; 2,000; 10,000; 20,000) double pin-transferred (Dip Factor = 2) using the Kalypsys (Wako USA) pintool equipped with a 1536 pinhead for a final concentration range of 7.32 nM - 114 uM. 2b; 10 mM Aurintricarboxylic Acid (Sigma A1895) (ATA, 8-point, n = 2, 1:2.5 dilution in column 2) double pin-transferred (Dip Factor = 2) using the Kalypsys (Wako USA) pintool equipped with a 1536 pinhead for a [final] range of 186 nM - 114 uM. 3; Room temperature incubation. 4; Dispense 1 uL of substrate mixture from the Kohli lab [4x] […] DJC20 and [4x] 250 nM DJC23 into columns 1 to 48 . 5; Room temperature incubation. 6; Dispense 4 uL of substrate mixture [2x] 250 mM NaOH into columns 1 to 48. 7; Centrifugation step to remove bubbles. 8; Room temperature incubation 9a; Fluorescence signal (column label AID) was read using the EnVision plate reader. Excitation filter = 540(8) nm, barcode = 311; Emission filter = 590(20) nm, barcode = 217; Mirror = D555, barcode = 405. […]
Background: Quantitative high-throughput screening tests each substance at several concentrations.
Regarding `CC(C)C[C@H]1C(=O)N2CCC[C@H]2[C@]2(O)O[C@](NC(=O)[C@@H]3C=C4c5cccc6[nH]c(Br)c(c56)C[C@H]4N(C)C3)(C(C)C)C(=O)N12`, the Potency result was “inactive”. For `Nc1cc(Cl)c(NC2=NCCN2)c(Cl)c1`, the Potency entry was “inactive”. To `O=C1CCC(c2ccc(-n3ccnc3)cc2)=NN1` belongs “inactive”; to `CNCCC=C1c2ccccc2CCc2ccccc21`, “inactive”; to `CC(=O)O[C@H]1C[C@@H]2CC[C@@H]3[C@H](CC[C@@]4(C)[C@H]3C[C@H]([N+]3(C)CCCCC3)[C@@H]4OC(C)=O)[C@@]2(C)C[C@@H]1[N+]1(C)CCCCC1`, 7.94 µM (active). To `C[N+]1(CCCCC[N+]2(C)CCCC2)CCCC1` belongs “inactive”. Then `CN1C2CCC1CC(OC(=O)c1c[nH]c3ccccc13)C2` (centres undefined), with “inactive”. In the case of `CC(C)COC(=O)OCN1C(=O)CN(CCN2CC(=O)N(COC(=O)OCC(C)C)C(=O)C2)CC1=O`, the Potency result is “inactive”. Then `CCCn1c(=O)[nH]c(=O)c2[nH]cnc21`, with “inactive”. Consider `Oc1ccc(O)cc1`, for which the Potency result was “inactive”. To `C[C@@H]1C(=O)NC2=Nc3cccc(Cl)c3CN21` belongs “inactive”. As for `CC(CCc1ccccc1)NCC(O)c1ccc(O)c(C(N)=O)c1` (centres undefined), the Potency entry is “inactive”. For `C1CCc2nnnn2CC1`, the Potency result is “inactive”. For the compound `O=C(O)c1cc2cc(Cc3cccnc3)ccc2o1`, the Potency entry was “inactive”. Then `CCC(NC(C)C)C(O)c1ccc(O)c(O)c1` (centres undefined), with “inactive”. Then `N[C@H](CO)C(=O)O`, with “inactive”; and `CC[C@H](C)C(=O)O[C@H]1CCC=C2C=C[C@H](C)[C@H](CC[C@@H]3C[C@@H](O)CC(=O)O3)[C@H]21`, with “inactive”. Regarding `COc1cc2c(cc1O)CC[C@@H]1[C@@H]2CC[C@]2(C)[C@@H](O)CC[C@@H]12`, the Potency result is “inactive”. With `COC(=O)[C@H]1[C@H]2C[C@H]3c4[nH]c5ccccc5c4CCN3C[C@H]2CC[C@@H]1O`, the Potency result is “inactive”. For the compound `N[C@@H](Cc1cnc[nH]1)C(=O)O`, the Potency result was “inactive”. In the case of `CNCCC(Oc1ccccc1C)c1ccccc1` (centres undefined), the Potency entry was “inactive”.

In the case of `CC1(C)CCC(NC(=O)[C@@H](N)CCC(=O)O)CC1`, the Potency result is “inactive”. Consider `CCCC1O[C@@H]2C[C@H]3[C@@H]4CCC5=CC(=O)C=C[C@]5(C)[C@H]4[C@@H](O)C[C@]3(C)[C@]2(C(=O)CO)O1` (some centres undefined), for which the Potency result was “inactive”. For the compound `C[C@]12CC[C@@H]3c4ccc(O)cc4CC[C@H]3[C@@H]1CC[C@@H]2O`, the Potency entry is “inactive”.

Values taken from PubChem BioAssay (NCATS).
